Records with an inconclusive call do not appear. The source made the active and inactive calls. Unless noted, calls follow the shape of the dose curve; as a rule, active = well fitted curve in the direction sought with a large enough effect; inconclusive = small, poorly fitted or top-dose-only effect, or another doubt; inactive = no such curve, though single readings can be large; an effect the other way counts as inactive or inconclusive.
Legend:
[1] = qHTS assay for small molecule antagonists of peroxisome proliferator-activated receptor delta signaling (AID 588535; active = well fitted inhibition curve with a large enough effect in the signal ratio, with a control signal flat, not every such curve was filed as active; the % refers to the signal ratio;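 as to max response: cells co-treated with a PPAR-delta agonist as stimulator during compound exposure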); conditions: HEK293T PPARd-UAS-bla, beta-lactamase FRET ratio, 18 h; 460 nm channel
How it was run: (§1)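 HEK293T PPAR-delta-UAS-bla cells, 4000/well, 2% charcoal/dextran FBS; 5 h 37 C; cpd titration; 18 h 37 C; CCF4 2 h RT; FI 460/530 nm; Hill fit → IC50, efficacy.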

[2] = target: Peroxisome proliferator-activated receptor delta (Homo sapiens) (UniProt Q03181); assay: as above; conditions: HEK293T PPARd-UAS-bla, beta-lactamase FRET ratio, 18 h; series mostly up to 76.7 µM
How it was run: as §1

[3] = target: Peroxisome proliferator-activated receptor gamma (Homo sapiens) (UniProt P37231); assay: qHTS assay for small molecule agonists of peroxisome proliferator-activated receptor gamma signaling (AID 588536; active = well fitted curve in the direction sought with a large enough effect in the signal ratio, with a control signal flat, not every such curve was filed as active; the % refers to the signal ratio;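 also: 0% = DMSO basal wells and 100% = rosiglitazone at 2 µM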); conditions: HEK293 PPARg-UAS-bla, beta-lactamase ratio, 16 h, percent of rosiglitazone response, DMSO as zero; series mostly up to 76.7 µM
How it was run: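 Ratiometric blue/green fluorescence (405 nm excitation; 460 and 530 nm emission) from CCF4-loaded HEK293 reporter cells serves as signal. Exposure to test compounds lasts 16 h at 37 C in medium containing 1% charcoal/dextran-treated serum.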

[4] = target: Vitamin D3 receptor (Homo sapiens) (UniProt P11473); assay: qHTS assay for small molecule antagonists of vitamin D receptor signaling (AID 588541; calls by dose curve;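 also: receptor activated by calcitriol during compound treatment; % is scaled to controls: 0 for no effect and ±100 for the full control effect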); conditions: HEK293T VDR-UAS-bla, beta-lactamase ratio, antagonist mode; series mostly up to 76.7 µM
How it was run: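 Antagonist-mode beta-lactamase reporter assay: HEK293T VDR-UAS-bla cells were exposed to titrated compound alongside 1-alpha,25-dihydroxyvitamin D3 at 3 nM final for 16 h. Values were normalized to the 50 nM agonist control and DMSO basal, with IC50 and efficacy from Hill equation fits.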

[5] = target: Vitamin D3 receptor (Homo sapiens) (UniProt P11473); assay: qHTS assay for small molecule agonists of vitamin D receptor signaling (AID 588543; calls by dose curve;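 also: 0% = DMSO basal and 100% = reference agonist control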); conditions: HEK293T VDR-UAS-bla, beta-lactamase ratio, 16 h; series mostly up to 76.8 µM
How it was run: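 Agonist-mode beta-lactamase reporter: HEK293T VDR-UAS-bla cells in charcoal-stripped 2% FBS, compound series 16 h 37 C, CCF4 2 h RT. EC50 from Hill fit, scaled against DMSO and 50 nM calcitriol control.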

[6] = qHTS assay for small molecule agonists of retinoid X receptor alpha signaling (AID 588544; calls by dose curve;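 as to activation: 0% = DMSO basal wells and 100% = reference agonist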); conditions: HEK293T RXRa-UAS-bla, beta-lactamase reporter, 18 h; 530 nm emission
[7] = target: Retinoic acid receptor RXR-alpha (Homo sapiens) (UniProt P19793); assay: as above; conditions: HEK293T RXRa-UAS-bla, beta-lactamase reporter, 18 h; series mostly up to 76.7 µM
[8] = qHTS assay for small molecule antagonists of retinoid X receptor alpha signaling (AID 588546; active = well fitted inhibition curve with a large enough effect in the signal ratio, with a control signal flat, not every such curve was filed as active; the % refers to the signal ratio;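 also: cells stimulated with 9-cis-retinoic acid as agonist; % is scaled to controls: 0 for no effect and ±100 for the full control effect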); conditions: HEK293T RXRa-UAS-bla, beta-lactamase ratio, antagonist mode; measured here: W530 green channel, cytotoxicity proxy
How it was run: (§2)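 Beta-lactamase reporter inhibition, read as CCF4 fluorescence ratio (ex 405, em 460/530 nm) after 2 h at RT. HEK293T UAS-bla cells, 2500/well, were stimulated with 9-cis-RA at 500 or 100 nM final alongside test compound for 18 h at 37 C.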

[9] = target: Retinoic acid receptor RXR-alpha (Homo sapiens) (UniProt P19793); assay: as above; conditions: HEK293T RXRa-UAS-bla, beta-lactamase ratio, antagonist mode
How it was run: as §2

[10] = qHTS assay for small molecule agonists of the antioxidant response element (ARE) signaling pathway (AID 651741; active = well fitted activation curve with a large enough effect in the signal ratio; the % refers to the signal ratio; also: potency is read from the fitted curve at half-maximal effect; as to activation: % of control where 0% means no effect); conditions: HepG2 ARE-bla reporter, beta-lactamase FRET ratio, 16 h; series mostly up to 96 µM
How it was run: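 Quantitative HTS in HepG2 cells stably expressing an ARE-beta-lactamase reporter; 16 h compound exposure at 37 C, followed by 2 h room-temperature incubation with LiveBLAzer B/G FRET substrate and fluorescence measurement.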

[11] = qHTS assay for small molecule activators of the p53 signaling pathway (AID 651743; active = well fitted activation curve with a large enough effect in the signal ratio, not every such curve was filed as active; the % refers to the signal ratio; also: % of control where 0% means no effect); conditions: HCT-116 p53RE-bla, beta-lactamase FRET ratio, 16 h; activation: stronger effect = higher value
How it was run: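 Read-out is fluorescence intensity from the LiveBLAzer B/G FRET substrate, added for 2 hours at room temperature after HCT-116 p53RE-bla cells had been incubated with compounds for 16 hours at 37 C.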

[12] = qHTS assay for small molecule activators of the nuclear factor-kappa B (NF-kB) signaling pathway (AID 651749; active = well fitted activation curve with a large enough effect in the signal ratio; the % refers to the signal ratio; also: % of control where 0% means no effect); conditions: NF-kB-bla ME-180 cells, beta-lactamase FRET ratio, 16 h; activation: stronger effect = higher value
How it was run: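 Readout: beta-lactamase reporter driven by an NF-kB response element, detected fluorescently as loss of FRET. Cells were the ME-180 line, treated 16 hr at 37C with pin-transferred compound.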

[13] = qHTS assay for environmental chemicals that activate the Aryl hydrocarbon Receptor (AhR) signaling pathway (AID 651777); conditions: 1A2-DRE human hepatoma cells, luciferase, 24 h; activation: stronger effect = higher value; also: % of control where 0% means no effect; nearly all actives have a fitted effect of over 15% in size
How it was run: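 Human hepatoma 1A2-DRE cells, stably carrying a dioxin response element and CYP1A2 promoter driving luciferase, were exposed to compounds for 24 hr at 37 C and 5% CO2. Luciferase signal was then read after 30 min One-Glo at room temperature.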

[14] = target: Peroxisome proliferator-activated receptor alpha (Homo sapiens) (UniProt Q07869); assay: qHTS assay for small molecule agonists of the peroxisome proliferator-activated receptor alpha (PPARalpha) signaling pathway (AID 651778); conditions: PathHunter PPARalpha complementation, chemiluminescence, 6 h; max response: stronger effect = higher value; also: % of control where 0% means no effect
How it was run: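 Chemiluminescence from complemented enzyme reported PPARalpha activation in cells after 6 hr of compound treatment at 37 C. The detection reagent was incubated for 60 min at room temperature, and compounds were scored as agonists.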

[15] = qHTS assay for small molecule agonists of the antioxidant response element (ARE) signaling pathway measured by Nrf2-dependant transcriptional activity (AID 720636; active = well fitted curve in the direction sought with a large enough effect in the repeat runs; an effect the other way counts as inactive or inconclusive; also: % of control where 0% means no effect); conditions: ARE-luc HepG2, Nrf2 luciferase reporter, 16 h; series mostly up to 92.4 µM
How it was run: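 ARE-luc HepG2 cells carrying an Nrf2-responsive luciferase reporter were plated in medium with 1% dialyzed FBS, left 6 hr at 37 C to attach, then exposed to compound for 16 hr. Luciferase luminescence was read after ONE-Glo addition.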

[16] = qHTS assay for small molecule agonists of the antioxidant response element (ARE) signaling pathway measured by Nrf2-dependant transcriptional activity - cell viability counter screen (AID 720653; active = well fitted curve in the direction sought with a large enough effect in the repeat runs; an effect the other way counts as inactive or inconclusive; also: % is scaled to controls: 0 for no effect and ±100 for the full control effect); conditions: ARE-bla HepG2 viability, CellTiter-Glo ATP luminescence, 16 h; max response: stronger effect = lower value
How it was run: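 Cytotoxicity counter screen: intracellular ATP quantified by CellTiter-Glo luminescence in the same ARE-bla HepG2 plates, after 16 h compound exposure and a 2 h beta-lactamase substrate step.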

[17] = qHTS assay for cell viability of HEK293 cells (AID 743288); conditions: ATP luminescence (CellTiter-Glo), 18 h; max response: stronger effect = lower value; also: nearly all actives have a fitted effect of over 50% in size; also: potency is read from the fitted curve at half-maximal effect
How it was run: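 Total intracellular ATP, measured with a luciferase-coupled reagent, indicates the number of viable HEK293 cells. Exposure to test chemicals lasts 18 h at 37 C in 1,536-well format at 2,000 cells/well.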

[18] = qHTS assay for cell viability of the p53RE-bla HCT-116 cell line (AID 743292); conditions: p53RE-bla HCT-116 viability, ATP luminescence, 16 h; series mostly up to 95 µM; also: % is scaled to controls: 0 for no effect and ±100 for the full control effect; nearly all actives have a fitted effect of over 55% in size
How it was run: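 CellSensor p53RE-bla HCT-116 cells, 4,000/well, preincubated 5 h at 37 C, then exposed to compounds in DMSO for 16 h at 37 C. Viability read as CellTiter-Glo luminescence (intracellular ATP) after 30 min at room temperature.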

[19] = target: Nuclear receptor subfamily 1 group I member 2 (Rattus norvegicus) (UniProt Q9R1A7); assay: qHTS assay for small molecule activators of the rat pregnane X receptor (rPXR) signaling pathway (AID 651751; call rule not given here; also: 0% is about no effect); conditions: rPXR reporter cells, luciferase (One-Glo), 24 h
[20] = qHTS assay for small molecule activators of the human pregnane X receptor (PXR) signaling pathway (AID 720659; call rule not given here; also: 0% is about no effect); conditions: DPX-2 HepG2 CYP3A4-luciferase, 24 h; series mostly up to 92.3 µM
[21] = target: Peroxisome proliferator-activated receptor gamma (Homo sapiens) (UniProt P37231); assay: qHTS assay for small molecule antagonists of peroxisome proliferator-activated receptor gamma signaling (AID 588537; active = well fitted inhibition curve with a large enough effect in the signal ratio, with a control signal flat, not every such curve was filed as active; the % refers to the signal ratio;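 also: reporter cells co-stimulated with 50 nM rosiglitazone agonist during compound treatment; % of control where 0% means no effect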); conditions: HEK293 PPARg-UAS-bla, beta-lactamase ratio, antagonist mode; series mostly up to 76.8 µM
How it was run: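 Antagonist mode, beta-lactamase reporter in HEK293; charcoal/dextran FBS 1%; 3000 cells/well, 37 C 6-6.5 h; cpd titration + rosiglitazone 50 nM final, 16 h 37 C; CCF4, 2 h RT; 460/530 nm; Hill fit → IC50, efficacy.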

[22] = target: Thyroid hormone receptor beta (Homo sapiens) (UniProt P10828); assay: qHTS assay for small molecule agonists of thyroid hormone receptor beta signaling (AID 588545; calls by dose curve;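 also: 0% = DMSO only and 100% = 10 nM T3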); conditions: TR-UAS-bla GripTite HEK 293, beta-lactamase ratio, agonist mode, 18 h; series mostly up to 76.7 µM
How it was run: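 Compounds were tested as agonists in TR-UAS-bla-GripTite HEK 293 cells. After 18 hrs at 37 C, CCF4 substrate was added and fluorescence read after 2 hrs at room temperature.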

[23] = target: Thyroid hormone receptor beta (Homo sapiens) (UniProt P10828); assay: qHTS assay for small molecule antagonists of thyroid hormone receptor beta signaling (AID 588547; active = well fitted inhibition curve with a large enough effect in the signal ratio, with a control signal flat, not every such curve was filed as active; the % refers to the signal ratio;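 also: cells stimulated with 0.4 nM T3 agonist during compound exposure; % is scaled to controls: 0 for no effect and ±100 for the full control effect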); conditions: TR-UAS-bla HEK293, beta-lactamase ratio, antagonist mode, 18 h
How it was run: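 Inhibition of T3-driven (0.4nM final) beta-lactamase reporter activity was measured over 0.59 nM to 92 uM compound after 18 h at 37 C. The cells were GripTite HEK293 TR-UAS-bla in charcoal/dextran-stripped serum, with CCF4 ratio read-out and IC50 from Hill fits.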

[24] = target: Glucocorticoid receptor (Homo sapiens) (UniProt P04150); assay: qHTS assay for small molecule agonists of glucocorticoid receptor signaling (AID 588532; active = well fitted curve in the direction sought with a large enough effect in the signal ratio, with a control signal flat; the % refers to the signal ratio;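 also: 100% = dexamethasone at 0.1 µM and 0% = DMSO only wells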); conditions: HeLa MMTV-bla, beta-lactamase ratio, agonist, 18 h; stronger effect = higher value; percent of dexamethasone control, DMSO zero
How it was run: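 Quantitative HTS using CellSensor MMTV-bla HeLa cells in charcoal/dextran-treated serum; compounds tested up to 92 uM. After 18 h at 37 C, CCF4 dye reported reporter induction.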

Thyroid hormone receptor beta (Homo sapiens), sequence (P10828 whole entry, looked up): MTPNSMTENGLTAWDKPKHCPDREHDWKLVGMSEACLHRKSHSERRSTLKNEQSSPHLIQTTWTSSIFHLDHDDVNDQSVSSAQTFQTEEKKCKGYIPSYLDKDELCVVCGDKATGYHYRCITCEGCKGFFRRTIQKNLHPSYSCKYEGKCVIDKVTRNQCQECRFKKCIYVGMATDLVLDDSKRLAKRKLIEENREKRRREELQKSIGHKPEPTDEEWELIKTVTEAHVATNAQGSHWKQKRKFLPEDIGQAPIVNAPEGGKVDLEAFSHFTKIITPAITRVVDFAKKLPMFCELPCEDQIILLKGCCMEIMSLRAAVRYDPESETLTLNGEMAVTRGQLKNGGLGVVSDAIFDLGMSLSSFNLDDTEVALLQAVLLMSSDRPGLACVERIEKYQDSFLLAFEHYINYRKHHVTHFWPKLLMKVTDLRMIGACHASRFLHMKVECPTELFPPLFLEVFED
Retinoic acid receptor RXR-alpha (Homo sapiens), sequence (P19793 whole entry, looked up): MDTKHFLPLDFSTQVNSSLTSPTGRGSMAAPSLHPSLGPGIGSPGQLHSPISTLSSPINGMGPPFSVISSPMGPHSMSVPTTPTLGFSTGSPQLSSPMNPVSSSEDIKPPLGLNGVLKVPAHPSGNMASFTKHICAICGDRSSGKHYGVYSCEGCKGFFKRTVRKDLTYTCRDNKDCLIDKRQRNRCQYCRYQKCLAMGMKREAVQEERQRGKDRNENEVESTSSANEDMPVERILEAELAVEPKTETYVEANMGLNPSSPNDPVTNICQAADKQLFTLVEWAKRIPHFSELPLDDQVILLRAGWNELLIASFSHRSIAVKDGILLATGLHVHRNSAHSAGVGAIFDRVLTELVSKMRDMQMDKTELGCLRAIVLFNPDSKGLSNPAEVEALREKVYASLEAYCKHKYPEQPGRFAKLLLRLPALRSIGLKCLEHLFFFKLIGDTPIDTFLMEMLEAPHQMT
Vitamin D3 receptor (Homo sapiens), sequence (P11473 whole entry, looked up): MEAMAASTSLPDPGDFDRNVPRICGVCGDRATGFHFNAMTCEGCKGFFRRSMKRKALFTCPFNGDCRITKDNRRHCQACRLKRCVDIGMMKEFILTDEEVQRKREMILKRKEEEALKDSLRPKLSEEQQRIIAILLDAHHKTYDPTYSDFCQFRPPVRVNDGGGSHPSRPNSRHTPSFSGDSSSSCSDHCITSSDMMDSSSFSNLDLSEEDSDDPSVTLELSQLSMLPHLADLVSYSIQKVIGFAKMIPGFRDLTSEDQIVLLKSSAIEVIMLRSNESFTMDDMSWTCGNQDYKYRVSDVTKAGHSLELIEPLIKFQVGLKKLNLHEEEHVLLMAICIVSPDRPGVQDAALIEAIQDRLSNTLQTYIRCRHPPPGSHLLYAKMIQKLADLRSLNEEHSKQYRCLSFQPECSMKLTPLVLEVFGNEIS
Peroxisome proliferator-activated receptor gamma (Homo sapiens), sequence (P37231 whole entry, looked up): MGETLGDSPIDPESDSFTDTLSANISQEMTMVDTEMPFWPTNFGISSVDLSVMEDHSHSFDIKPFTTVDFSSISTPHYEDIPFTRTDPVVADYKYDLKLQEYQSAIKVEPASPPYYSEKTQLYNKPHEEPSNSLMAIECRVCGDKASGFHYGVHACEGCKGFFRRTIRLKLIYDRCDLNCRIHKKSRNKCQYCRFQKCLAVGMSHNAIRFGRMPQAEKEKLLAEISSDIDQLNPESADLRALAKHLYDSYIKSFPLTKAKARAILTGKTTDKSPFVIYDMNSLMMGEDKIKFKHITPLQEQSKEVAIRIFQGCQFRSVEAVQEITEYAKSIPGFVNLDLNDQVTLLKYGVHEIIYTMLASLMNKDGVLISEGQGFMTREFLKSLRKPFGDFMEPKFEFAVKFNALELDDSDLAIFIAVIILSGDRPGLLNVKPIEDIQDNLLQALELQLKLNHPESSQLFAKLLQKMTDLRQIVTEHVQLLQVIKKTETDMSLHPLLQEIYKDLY
Nuclear receptor subfamily 1 group I member 2 (Rattus norvegicus), sequence (Q9R1A7 whole entry, looked up): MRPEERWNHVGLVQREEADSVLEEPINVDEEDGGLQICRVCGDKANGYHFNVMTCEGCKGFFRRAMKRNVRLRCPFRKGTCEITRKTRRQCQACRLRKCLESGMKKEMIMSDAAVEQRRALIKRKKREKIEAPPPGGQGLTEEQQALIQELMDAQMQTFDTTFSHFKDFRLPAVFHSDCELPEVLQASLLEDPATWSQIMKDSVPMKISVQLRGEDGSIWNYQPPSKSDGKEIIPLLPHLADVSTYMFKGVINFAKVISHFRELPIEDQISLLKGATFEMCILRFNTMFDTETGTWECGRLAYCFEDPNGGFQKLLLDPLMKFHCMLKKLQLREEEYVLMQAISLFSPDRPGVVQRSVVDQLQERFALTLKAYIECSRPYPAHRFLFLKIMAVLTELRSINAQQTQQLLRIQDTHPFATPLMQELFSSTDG
Peroxisome proliferator-activated receptor delta (Homo sapiens), sequence (Q03181 whole entry, looked up): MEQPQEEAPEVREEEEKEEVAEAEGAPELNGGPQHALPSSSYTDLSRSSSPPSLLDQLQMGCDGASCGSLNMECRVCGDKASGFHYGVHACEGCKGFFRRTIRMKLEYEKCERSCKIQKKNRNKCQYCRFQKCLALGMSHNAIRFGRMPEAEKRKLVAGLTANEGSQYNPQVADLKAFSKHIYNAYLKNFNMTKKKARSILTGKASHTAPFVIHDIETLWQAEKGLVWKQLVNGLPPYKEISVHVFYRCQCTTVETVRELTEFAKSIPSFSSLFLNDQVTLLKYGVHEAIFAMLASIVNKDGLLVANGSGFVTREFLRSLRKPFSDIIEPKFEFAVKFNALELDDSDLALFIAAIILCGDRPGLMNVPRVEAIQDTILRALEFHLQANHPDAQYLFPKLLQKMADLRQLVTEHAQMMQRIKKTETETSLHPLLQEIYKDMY
Peroxisome proliferator-activated receptor alpha (Homo sapiens), sequence (Q07869 whole entry, looked up): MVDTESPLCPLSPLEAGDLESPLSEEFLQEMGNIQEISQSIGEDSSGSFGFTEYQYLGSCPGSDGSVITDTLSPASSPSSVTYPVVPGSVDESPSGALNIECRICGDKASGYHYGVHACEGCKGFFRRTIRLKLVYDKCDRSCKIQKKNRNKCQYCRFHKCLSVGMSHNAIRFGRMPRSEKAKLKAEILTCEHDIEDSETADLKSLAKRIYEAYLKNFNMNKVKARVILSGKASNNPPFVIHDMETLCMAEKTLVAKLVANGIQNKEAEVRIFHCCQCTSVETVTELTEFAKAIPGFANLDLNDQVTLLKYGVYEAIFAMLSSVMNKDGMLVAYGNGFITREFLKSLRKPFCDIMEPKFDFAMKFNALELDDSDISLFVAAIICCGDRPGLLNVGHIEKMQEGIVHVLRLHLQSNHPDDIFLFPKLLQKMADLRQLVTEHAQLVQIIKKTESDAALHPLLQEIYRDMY
Glucocorticoid receptor (Homo sapiens), sequence (P04150 whole entry, looked up): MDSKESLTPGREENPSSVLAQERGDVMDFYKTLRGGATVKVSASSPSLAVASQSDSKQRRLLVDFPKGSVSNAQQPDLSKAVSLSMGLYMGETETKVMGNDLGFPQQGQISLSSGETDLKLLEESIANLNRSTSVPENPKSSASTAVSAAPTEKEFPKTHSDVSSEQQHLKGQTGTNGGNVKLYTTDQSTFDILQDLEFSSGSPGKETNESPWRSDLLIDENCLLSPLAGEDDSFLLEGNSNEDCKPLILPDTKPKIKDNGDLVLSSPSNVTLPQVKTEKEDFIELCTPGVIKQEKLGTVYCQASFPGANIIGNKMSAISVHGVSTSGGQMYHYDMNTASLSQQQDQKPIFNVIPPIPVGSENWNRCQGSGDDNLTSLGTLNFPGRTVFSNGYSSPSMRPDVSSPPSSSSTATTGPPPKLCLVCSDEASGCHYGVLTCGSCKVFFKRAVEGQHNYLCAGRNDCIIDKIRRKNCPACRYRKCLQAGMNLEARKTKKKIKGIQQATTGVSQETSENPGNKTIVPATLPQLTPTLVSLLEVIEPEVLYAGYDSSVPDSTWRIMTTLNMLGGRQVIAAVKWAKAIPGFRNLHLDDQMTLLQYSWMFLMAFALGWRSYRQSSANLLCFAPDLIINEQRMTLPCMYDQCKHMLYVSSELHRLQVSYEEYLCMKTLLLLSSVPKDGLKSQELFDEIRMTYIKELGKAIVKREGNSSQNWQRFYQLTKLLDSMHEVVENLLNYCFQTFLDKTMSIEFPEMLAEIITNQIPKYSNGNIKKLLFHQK

CCCCCCCCCCCCc1ccccc1
-16.5%: max response [8]
-16.9%: max response [1]
inactive: Potency [2] | outcome [3] | Potency [4] | outcome [5] | Potency [7] | max response [9] 3.12% | Potency [10] | activation [11] -0.535% | activation [12] 1.6% | activation [13] 0.463% | max response [14] -0.756% | Potency [15] | max response [16] -12.7% | max response [17] 2.81% | Potency [18] | max response [19] 0.082% | outcome [20]
-7.45%: max response [6]

CCCOC(=O)NCCCN(C)C
-8.13%: max response [8]
inactive: outcome [3] | Potency [21] | Potency [4] | outcome [5] | Potency [22] | max response [9] 1.48% | activity change % (negative = inhibition) [23] 1.87% | Potency [10] | activation [11] -1.96% | activation [13] 2.96% | max response [14] -0.73% | Potency [15] | max response [16] -5.96% | max response [17] -0.93% | Potency [18] | max response [19] 8.36% | outcome [20]

O=c1oc(=O)c2cc3c(=O)oc(=O)c3cc12
2.24%: max response [8]
11%: max response [1]
-7.31%: max response [6]
inactive: Potency [2] | outcome [3] | Potency [4] | outcome [5] | Potency [7] | Potency [22] | max response [9] -12.6% | activity change % (negative = inhibition) [23] -2.54% | Potency [10] | activation [12] -1.97% | activation [13] 0.0535% | max response [14] -1.48% | Potency [15] | max response [16] -10.8% | max response [17] -11.4% | Potency [18] | max response [19] -1.16% | outcome [20]

CCCCCCCCCCCCCCCO
inactive: Potency [2] | outcome [3] | Potency [21] | Potency [4] | outcome [5] | Potency [7] | Potency [22] | max response [9] -24% | activity change % (negative = inhibition) [23] 4.44% | Potency [10] | activation [11] -0.317% | activation [12] -1.59% | activation [13] 2.17% | max response [14] 0.401% | Potency [15] | max response [17] -19.2% | Potency [18] | max response [19] 3.48% | outcome [20]
-3.46%: max response [8]
-44.9%: max response [1]
-7.63%: max response [6]

C=CC(=O)OCCOCC(CC)(COCCOC(=O)C=C)COCCOC(=O)C=C
inactive: activation [24] -19.8% | outcome [5] | activation [11] 14.9% | activation [13] 5.29% | max response [14] -0.796% | max response [16] -10.9% | outcome [20]
active: Potency [10] 30.6 µM | Potency [17] 39.8 µM
